The campaign covered roughly 310,000 compounds. About 14,000 (4.5%) showed an effect of 50% or more. The effect is printed as a negative number. The sample holds strong results, similar compounds and a random draw of the others, so the mix is not that of the screen.
biological target: human ether-à-go-go-related gene (hERG) potassium channel (human, UniProt Q12809); assay: primary screen, population patch clamp on CHO cells stably expressing hERG; higher = less effect of the substance
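Also: peak tail current of the secondary pulse compared with the same well before compound.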

Chain of human ether-à-go-go-related gene (hERG) potassium channel (Q12809 whole entry, looked up): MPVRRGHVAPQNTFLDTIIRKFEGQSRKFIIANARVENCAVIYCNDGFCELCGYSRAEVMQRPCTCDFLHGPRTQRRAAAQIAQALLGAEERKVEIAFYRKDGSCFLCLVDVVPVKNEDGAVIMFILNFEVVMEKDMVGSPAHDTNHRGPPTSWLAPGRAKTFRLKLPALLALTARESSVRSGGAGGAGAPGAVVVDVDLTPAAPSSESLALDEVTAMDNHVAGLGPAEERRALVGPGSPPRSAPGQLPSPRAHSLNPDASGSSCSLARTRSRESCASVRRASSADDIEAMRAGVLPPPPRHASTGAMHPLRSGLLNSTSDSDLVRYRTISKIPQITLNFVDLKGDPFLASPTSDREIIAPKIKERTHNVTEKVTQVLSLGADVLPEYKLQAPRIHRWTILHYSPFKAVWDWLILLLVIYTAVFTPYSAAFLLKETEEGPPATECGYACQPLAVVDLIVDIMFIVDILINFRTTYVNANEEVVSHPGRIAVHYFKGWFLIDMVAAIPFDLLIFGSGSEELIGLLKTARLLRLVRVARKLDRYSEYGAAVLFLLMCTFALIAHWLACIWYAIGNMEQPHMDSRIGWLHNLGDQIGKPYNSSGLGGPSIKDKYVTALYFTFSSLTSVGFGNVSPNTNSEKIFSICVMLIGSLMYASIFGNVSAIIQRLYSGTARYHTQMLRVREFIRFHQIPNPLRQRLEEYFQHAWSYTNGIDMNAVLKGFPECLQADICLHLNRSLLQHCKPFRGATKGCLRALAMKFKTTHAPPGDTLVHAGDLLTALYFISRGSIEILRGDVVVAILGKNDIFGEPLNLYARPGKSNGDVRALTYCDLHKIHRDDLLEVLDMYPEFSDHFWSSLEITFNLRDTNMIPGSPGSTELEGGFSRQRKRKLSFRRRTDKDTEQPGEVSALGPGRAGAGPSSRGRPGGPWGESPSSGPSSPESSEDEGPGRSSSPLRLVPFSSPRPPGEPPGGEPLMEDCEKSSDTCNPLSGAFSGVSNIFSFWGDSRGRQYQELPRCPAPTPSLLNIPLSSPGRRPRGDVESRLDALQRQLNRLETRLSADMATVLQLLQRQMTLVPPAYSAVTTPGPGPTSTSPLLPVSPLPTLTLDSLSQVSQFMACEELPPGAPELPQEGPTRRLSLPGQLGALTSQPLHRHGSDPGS

Row | Compound | hERG current change (%, negative = inhibition) at 10uM [%]
1 | CCN(CC)CCN1C(=O)C(=O)/C(=C(/O)c2ccc(OC(C)C)cc2)C1c1cccs1 (stereo not shown) | 0.529
2 | CCC(=O)c1c[nH]c(C(=O)NCc2ccccc2OC)c1 | -6.15
3 | O=C(NCC1CCCO1)/C(=C\c1cccc([N+](=O)[O-])c1)NC(=O)c1ccccc1 (stereo not shown) | -33
4 | Cc1oc(-c2ccc(Cl)cc2)nc1CS(=O)CC(=O)NCCCN1CCCC(C)C1 (stereo not shown) | -36.8
5 | CC1CN(C(=O)CCc2ccccc2)C(C)CN1C(=O)CCc1ccccc1 (stereo not shown) | -60.4
6 | O=C(O)C(=O)O.c1ccc(CN2CCC(N3CCC(N4CCCCCC4)CC3)CC2)cc1 | 16.5
7 | CCOc1ccc(S(=O)(=O)N(CC(=O)Nc2cccnc2)c2ccc(F)cc2)cc1 | 2.96
8 | CN(CC(=O)Nc1ccccc1Sc1ccccc1)Cc1nc2ccccc2c(=O)[nH]1 | -37.1
9 | COc1ccc(Nc2nc(C)c(-c3ccccc3)s2)cc1 | 14.9
10 | CCn1cc(/C=C(/C#N)S(=O)(=O)c2ccccc2)cn1 | -8.15
11 | CCOC(=O)C1CCCN(C2=NC(=O)/C(=C/c3ccc(OC)cc3OC)S2)C1 (stereo not shown) | -52.6
12 | CCOC(=O)N1CCC(N2Cc3cccc(C(=O)O)c3C2=O)CC1 | -23.6
13 | O=C(Nc1cccc(Cl)c1)c1ccc(NCCCN2CCOCC2)c([N+](=O)[O-])c1 | -37.9
14 | Cc1nn(CC(=O)NCc2ccc(C(=O)O)cc2)c(C)c1[N+](=O)[O-] | 21.5
15 | CCOP(=O)(OCC)c1cc(C)c(O)c(C(C)(C)C)c1 | -3.41
16 | Cc1ccc(C)c(OCCCN2CCCC2)c1.O=C(O)C(=O)O | -54.9
17 | COc1ccc(CCN2C(=O)c3ccccc3NC2c2cc(Cl)c(O)c(OC)c2)cc1 (stereo not shown) | -4.85
18 | Cc1cc(C)c2c(CN3CCOCC3)cc(=O)oc2c1 | -7.28
19 | Cc1cc(C)c(S(=O)(=O)Nc2nccs2)c(C)c1 | 0.875
20 | Cc1cc(=O)oc2cc(Oc3ccc([N+](=O)[O-])cc3C(F)(F)F)ccc12 | -15
21 | CCOCCN1CCN(c2c(C)c(C)nc3cc(-c4cc(OC)cc(OC)c4)nn23)CC1 | -73.3
22 | CCCC(=O)N1CCN(c2nnc(-c3ccccc3)c3ccccc23)CC1 | -45.4
23 | COc1ccc(-c2c(-c3cc(OC)cc(OC)c3)n(C)c3ccc(-c4cccc5[nH]ccc45)cc23)cc1 | 16.7
24 | COC(=O)C(C)(C(=O)OC)c1ccccc1[N+](=O)[O-] | 7.93
25 | CCc1cccc(CC)c1C(OC(C)=O)c1cccnc1 (stereo not shown) | -0.238
26 | O=C(NCc1ccccn1)C1(C(F)(F)F)C/C(=C\CCO)CCCO1 (stereo not shown) | 6.37
27 | CC1CCN(c2nc3c(c(=O)[nH]c(=O)n3C)n2Cc2ccccc2)CC1 | 7.99
28 | O=C(N/C(=C/c1cccc([N+](=O)[O-])c1)C(=O)N1CCOCC1)c1ccccc1Br | -7.05

Row | Compound | hERG current change (%, negative = inhibition) at 10uM [%]
29 | CCN1C(=O)c2ccccc2Sc2ccc(C(=O)NCCC(C)C)cc21 | -7.94
30 | COc1cccc(-c2nnc(SCc3ccc(C#N)cc3)n2Cc2ccco2)c1 | -70.3
31 | COCCN(CC1CCCN(C2Cc3ccccc3C2)C1)C(=O)CSC (stereo not shown) | -10.7
32 | Cc1ccc(C(=O)CSc2nc(N)cc(=O)[nH]2)cc1 | 2.68
33 | C=CCOC(=O)C1=C[C@H](c2cn(C(C)=O)c3ccccc23)C[C@H](OCc2ccc(CO)cc2)O1 | -9.82
34 | O=C1N=C(c2ccccc2)S/C1=C\c1cccs1 | 5.19
35 | CCN1CCN(c2ccc(NC(=O)c3ccccc3F)cc2Cl)CC1 | -70.1
36 | CCOC(=O)COc1cccc2c(=O)n(CC(=O)N3CCN(C(=O)OCC)CC3)ccc12 | 7.65
37 | CCN(CC)C(=O)c1ccc(NC(=O)Cn2nc(C)c3ccccc3c2=O)cc1 | -10.3
38 | Cc1nn(Cc2ccc(C(=O)NC3CCCCC3)o2)c(C)c1Br | -34.6
39 | O=C(O)c1ccc(NS(=O)(=O)c2ccc3c(c2)OCCCO3)cc1 | 4.23
40 | N#CC(C#N)=Cc1cnc(N2CCN(c3ccccc3)CC2)s1 | 23
41 | CCCCN(C)C(=O)C1CCN(c2ccc(S(=O)(=O)N3CCOCC3)cc2[N+](=O)[O-])CC1 | -53.9
42 | CN(C)CCN(C(=O)CN1C(=O)c2ccccc2C1=O)c1nc2cc3c(cc2s1)OCO3.Cl | -57
43 | CCCCn1nc(C(=O)Nc2cc(C(F)(F)F)ccc2N2CCOCC2)ccc1=O | -83.7
44 | CCc1ccc(OCc2nnc(SCC(=O)Nc3cccc(C(=O)N4CCOCC4)c3)o2)cc1 | -61.4
45 | COC(=O)NCc1ccc(CNC(=O)OC)cc1 | 4.84
46 | COc1ccc(NCc2nn(CC(=O)c3ccc(Br)cc3)c3[n+]2CCCCC3)cc1.[Br-] | 10.1
47 | COC(=O)CCC(=O)Nc1ccccc1C(=O)Nc1ccccc1 | 9.16
48 | CCCCn1c(NCc2ccc3c(c2)OCO3)nc2ccccc21 | -61
49 | O=C(Nc1ccccc1Oc1cccnc1)C1CCCN(Cc2ccccc2O)C1 (stereo not shown) | -57.2
50 | COc1ccc(CNC(=O)C23CN(Cc4ccccc4)CC2C(c2ccc([N+](=O)[O-])cc2)=NO3)cc1 (stereo not shown) | -40.5
51 | O=c1cc(-c2ccccc2)[nH]n1-c1nc2ccccc2s1 | 14.2
52 | O=C(CCl)N1N=C(c2ccco2)CC1c1ccco1 (stereo not shown) | 14
53 | CC(C)NC(=O)c1ccccc1NC(=O)C1CC(=O)N(C(C)C)C1 (stereo not shown) | 42.9
54 | COc1ccc(CNC(=O)C2CC(=O)N(C3CCCCC3)C2)cc1 (stereo not shown) | 13.7
55 | Cc1ccc(Cl)cc1N1CCN(Cc2nnnn2Cc2ccco2)CC1 | -37.9

From paper PMC4336329 (PLoS ONE, 2015)
